The text below walks through data of PubChem BioAssay.

By inhibition is commonly meant the relative decrease from the control value, in per cent.

Activity calls are given as the source filed them.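 Rule for the calls, unless noted: active = inhibition of the reporter signal at or above 50%; inactive = inhibition below 50%.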

Assay [1] is described as follows: inhibitors of TNFa-induced NFkB p65 translocation, primary screen, imaging, HUVEC, MLSMR starter and 10KST1 sets (AID 438;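 active = inhibition above 20% together with a positive visual image hit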;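 note: compound added about 3h40 before a 20 min TNFalpha stimulation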;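 for inhibition: signal is the nuclear over cytoplasmic p65 intensity ratio per well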). The conditions noted are these: HUVEC TNFa-induced p65 nuclear translocation; cell count: measured here: nuclei count (cytotoxicity indicator), at 2.08 µM; inhibition: at 2 µM, stronger effect = higher value, 0% TNFa-plus-vehicle, 100% no-TNFa wells.
Assay [2] in a line: reduction of polyQ htt aggregates in cells – imaging, exon1htt(103Q)mCFP cells, high-content imaging, primary screen (AID 483;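 active = visual image review flags a hit and inhibition of aggregation exceeds 20%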;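 note: compound exposure lasted 3 days before fixation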;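 for nuclei count: percent of the per-plate median nuclei count of sample wells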). The conditions noted are these: exon1htt(103Q)mCFP cell line, aggregate imaging, at 2 µM; inhibition of aggregation: stronger effect = higher value; nuclei count: measured here: cell count, toxicity.
The nature of assay [3]: endothelial E-selectin expression blockers – imaging, HUVEC, immunofluorescence, MLSMR starter and 10KST1 sets, primary screen (AID 487;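 active = visually confirmed hit in the image check and inhibition above 20%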;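 for inhibition: signal is fraction of cell area covered by stained E-selectin grains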;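 for nuclei count: 100% = median nuclei count of all wells on the same plate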). The conditions noted are these: HUVEC TNFalpha-induced E-selectin immunofluorescence imaging, at 2 µM; inhibition: stronger effect = higher value; nuclei count: measured here: cell number, toxicity.
In assay [4] the target is Voltage-gated potassium channel subunit beta-2 (Rattus norvegicus) (UniProt P62483). The experiment in a line: inhibitors of rat Kvbeta2 reductase activity – biochemical, NADPH fluorescence, primary screen (AID 622;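 active = fluorescence slope higher than the sample average by over 3 SD, cut at about -0.22 in these data, passing the limit was not always enough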;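 note: slope of raw intensity against log time taken from 70 to 1610 s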). The conditions noted are these: recombinant KvBeta, 4-cyanobenzaldehyde reduction, at 10 µM, stronger effect = higher value.
Chain of Voltage-gated potassium channel subunit beta-2 (Rattus norvegicus) (P62483 whole entry, looked up): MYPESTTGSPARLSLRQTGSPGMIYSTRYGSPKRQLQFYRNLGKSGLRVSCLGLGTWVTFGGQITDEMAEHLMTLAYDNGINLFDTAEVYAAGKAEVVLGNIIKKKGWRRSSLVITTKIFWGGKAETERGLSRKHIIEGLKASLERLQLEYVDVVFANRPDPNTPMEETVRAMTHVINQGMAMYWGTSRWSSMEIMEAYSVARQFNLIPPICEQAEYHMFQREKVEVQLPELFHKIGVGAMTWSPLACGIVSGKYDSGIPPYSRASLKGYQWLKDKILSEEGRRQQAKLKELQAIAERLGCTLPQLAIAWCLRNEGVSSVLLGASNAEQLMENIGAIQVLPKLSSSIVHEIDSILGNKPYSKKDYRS
The target is the same in assay [5]. The experiment in a line: enhancers of rat Kvbeta2 NADPH turnover – biochemical, NADPH fluorescence, primary screen (AID 623;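 active = NADPH fluorescence slope more negative than the mean of all samples by about 3 SD, 99.7% confidence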;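 note: fluorescence intensity change per second fitted from 20 to 320 s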). The conditions noted are these: Recombinant KvBeta, NADPH fluorescence decrease slope, 10 min; at 10 µM; stronger effect = lower value.
Assay [6] addresses Alpha-2C adrenergic receptor (Homo sapiens) (UniProt P18825). Description: compounds altering alpha2C-coupled GIRK flux – cell-based, HEK293 alpha2C/GIRK1/2, thallium flux, primary screen (AID 624;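 active = fluorescence slope after compound addition differing from the mean of all screened samples at 99.7% confidence, in either direction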;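 note: slope of fluorescence ratio to pre-addition baseline per second over 15 to 24 s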). The conditions noted are these: thallium flux BTC fluorescence, at 10 µM, actives lie on both sides.
Assay [7] is described as follows: blockers of RIG-like receptor reporter activation – cell-based, Sendai virus stimulus, luciferase, 10K MLSCN set, TLR/RLR signaling modifier project, primary screen (AID 602276;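 active = inhibition at or above 50% at 10 µM; inactive = inhibition below 50%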;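 note: firefly luciferase from ISG56 promoter only with Renilla not read in this screen; 0% = Sendai virus plus DMSO and 100% = medium plus DMSO without virus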). The conditions noted are these: HEK293 RL24 IRF3 luciferase reporter, at 10 µM, stronger effect = higher value. For orientation: A reporter such as luciferase makes a cellular process visible.
Assay [8] is described as follows: TLR3 IRF3 reporter activation blockers – cell-based, poly I:C stimulus, luciferase, 10K MLSCN set, primary screen (AID 602277). The conditions noted are these: HEK293-TLR3 RL24 IRF3 luciferase reporter, at 10 µM, stronger effect = higher value.

Chain of Alpha-2C adrenergic receptor (Homo sapiens) (P18825 whole entry, looked up): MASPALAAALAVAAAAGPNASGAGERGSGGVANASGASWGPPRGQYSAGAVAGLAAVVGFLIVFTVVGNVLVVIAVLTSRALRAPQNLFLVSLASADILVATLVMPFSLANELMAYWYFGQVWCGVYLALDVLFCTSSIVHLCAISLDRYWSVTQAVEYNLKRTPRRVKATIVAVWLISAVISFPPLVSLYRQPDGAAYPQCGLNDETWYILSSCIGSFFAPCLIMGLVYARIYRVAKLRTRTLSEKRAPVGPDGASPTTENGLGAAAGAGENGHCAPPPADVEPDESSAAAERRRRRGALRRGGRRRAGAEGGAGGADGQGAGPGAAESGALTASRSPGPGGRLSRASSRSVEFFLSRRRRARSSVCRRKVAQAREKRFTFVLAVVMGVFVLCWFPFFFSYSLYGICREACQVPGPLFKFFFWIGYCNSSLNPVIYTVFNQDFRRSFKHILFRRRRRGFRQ

Turning to `O=C(O)C1CCCCC1C(=O)NCCc1ccccc1` (centres undefined), the cell count in assay [1] was 350. In addition, the inhibition in assay [1] was 4.6% (inactive); in assay [3], -165% (inactive); in assay [7], -15.8% (inactive); in assay [8] it was -11.5% (inactive). In addition, the inhibition of aggregation in assay [2] was 14.3% (inactive). For the same compound, the nuclei count is 99.3% in assay [2] and 103% in assay [3]. In addition, in assay [4], the fluorescence slope is -0.535 (inactive). Besides, the NADPH fluorescence slope in assay [5] was -5.8e-05 (inactive). Also, in assay [6], the slope is 0.00513 (inactive).

On to `COCCSc1nnc(NC(=O)Cc2ccccc2OC)s1`, for which the cell count in assay [1] worked out at 660. For the same compound, the inhibition in assay [1] is -15.1% (inactive); in assay [3], -30.7% (inactive); in assay [7] it was 16.6% (inactive); in assay [8] it was 25.8% (inactive). For the same compound, in assay [2], the inhibition of aggregation was 5.4% (inactive). Also, the nuclei count was determined as 94.2% in assay [2] and 103% in assay [3]. In addition, the fluorescence slope in assay [4] is -0.411 (inactive). The NADPH fluorescence slope in assay [5] is -5.1e-05 (inactive). Moreover, the slope in assay [6] was 0.00483 (inactive).

For the compound `CCCCCC1CC(CC(C)C(=O)Nc2nncs2)C(=O)O1` (centres undefined), in assay [1], the cell count amounted to 629. Besides, the inhibition in assay [1] is -7.3% (inactive); in assay [3] it was -68% (inactive); in assay [7], 11.3% (inactive); in assay [8] it was 20.7% (inactive). In assay [2], the inhibition of aggregation was -20.6% (inactive). In addition, the results for the nuclei count in assay [2] and in assay [3] were 112% and 85.5%, respectively. Moreover, the fluorescence slope in assay [4] was -0.369 (inactive). In addition, the NADPH fluorescence slope in assay [5] was 2.3e-05 (inactive). Also, the slope in assay [6] was 0.00624 (inactive).

With `COc1ccc(C(NC(=O)C(C)(C)C)NC(=O)C(C)(C)C)cc1`, the cell count in assay [1] was found to be 364. Moreover, the inhibition in assay [1] was 3% (inactive); in assay [3] it was -52.8% (inactive); in assay [7], 4.79% (inactive); in assay [8], 9.47% (inactive). In addition, the inhibition of aggregation in assay [2] was 0.4% (inactive). The nuclei count was 106% in assay [2] and 102% in assay [3]. Besides, the fluorescence slope in assay [4] is -0.618 (inactive). Besides, the NADPH fluorescence slope in assay [5] is -1e-05 (inactive). In assay [6], the slope was 0.00914 (inactive).

`Cc1noc(C)c1S(=O)(=O)N1CCN(Cc2ccc3c(c2)OCO3)CC1`: in assay [1], the cell count is 730. Further, the inhibition is 2.5% (inactive) in assay [1], -16.7% (inactive) in assay [3], 4.24% (inactive) in assay [7] and 18.3% (inactive) in assay [8]. Besides, the inhibition of aggregation in assay [2] is 0.3% (inactive). For the same compound, the nuclei count in assay [2] came to 106%; in assay [3], 117%. In assay [4], the fluorescence slope was -0.542 (inactive). The NADPH fluorescence slope in assay [5] is -2e-05 (inactive). Moreover, in assay [6], the slope is 0.00533 (inactive).

As to `Cn1c(=O)[nH]c(=O)c2c1nc(CN1CCN(c3cccc(Cl)c3)CC1)n2CCc1ccccc1`, the cell count in assay [1] is 683. Further, the inhibition in assay [1] was -9.7% (inactive); in assay [3], -90.8% (inactive); in assay [7] it was -13.9% (inactive); in assay [8] it was -0.338% (inactive). In addition, in assay [2], the inhibition of aggregation is 6.6% (inactive). For the same compound, the nuclei count in assay [2] was 107%; in assay [3], 87.9%. Moreover, the fluorescence slope in assay [4] was -0.587 (inactive). In addition, the NADPH fluorescence slope in assay [5] is 8.1e-06 (inactive). Moreover, in assay [6], the slope was 0.00654 (inactive).

As to `Cc1ccc(CCNC(=O)CC2Oc3ccc(C)cc3NC2=O)cc1` (centres undefined), the cell count in assay [1] is 644. The inhibition is 5.5% (inactive) in assay [1], -33.5% (inactive) in assay [3], -18.4% (inactive) in assay [7] and 2.52% (inactive) in assay [8]. Besides, in assay [2], the inhibition of aggregation was -11.9% (inactive). Moreover, the nuclei count in assay [2] was found to be 105%; in assay [3], 124%. Moreover, in assay [4], the fluorescence slope was -0.558 (inactive). For the same compound, the NADPH fluorescence slope in assay [5] is 1.2e-05 (inactive). Besides, the slope in assay [6] is 0.00676 (inactive).

For `COC(=O)Nc1nc2c(C)cccc2s1`, the cell count in assay [1] was found to be 299. For the same compound, the inhibition in assay [1] is 0.7% (inactive); in assay [3], -33.7% (inactive); in assay [7] it was -14.5% (inactive); in assay [8] it was -45% (inactive). Further, in assay [2], the inhibition of aggregation was -2.9% (inactive). The nuclei count in assay [2] is 95.7%; in assay [3], 101%. For the same compound, the fluorescence slope in assay [4] is -0.469 (inactive). Moreover, the NADPH fluorescence slope in assay [5] is 9.8e-07 (inactive). The slope in assay [6] is 0.0031 (inactive).

`Cc1c(NC2=NC3(CCCCC3)Cc3ccccc32)c(=O)n(-c2ccccc2)n1C`: the cell count in assay [1] was determined as 716. Moreover, the inhibition in assay [1] was -5.3% (inactive); in assay [3] it was 59.1% (active); in assay [7] it was 13.1% (inactive); in assay [8] it was 21.6% (inactive). Moreover, the inhibition of aggregation in assay [2] is 6.1% (inactive). For the same compound, the nuclei count in assay [2] was 101%; in assay [3], 72.3%. Besides, the fluorescence slope in assay [4] is -0.354 (inactive). Moreover, in assay [5], the NADPH fluorescence slope is -6.6e-05 (inactive). For the same compound, the slope in assay [6] was 0.00622 (inactive).

`CC(CN1CCCCC1)OC(=O)c1ccc(Cl)cc1Cl` (centres undefined): in assay [1], the cell count came to 585. The inhibition in assay [1] is 10.3% (inactive); in assay [3], 9.3% (inactive); in assay [7], -18.5% (inactive); in assay [8], -15.9% (inactive). Moreover, the inhibition of aggregation in assay [2] was -8.8% (inactive). In addition, the nuclei count was 87.8% in assay [2] and 105% in assay [3]. Also, the fluorescence slope in assay [4] is -0.438 (inactive). In assay [5], the NADPH fluorescence slope was 1.5e-06 (inactive). Also, the slope in assay [6] is 0.00424 (inactive).

Turning to `O=C(c1ccc2c(c1)OCCO2)C1CCN(C(=O)c2ccc(F)cc2)CC1`, the cell count in assay [1] was 326. In addition, the inhibition in assay [1] was -10% (inactive); in assay [3], -77.5% (inactive); in assay [7], 7.11% (inactive); in assay [8] it was -2.46% (inactive). Also, the inhibition of aggregation in assay [2] was -12% (inactive). In addition, the nuclei count amounted to 110% in assay [2] and 126% in assay [3]. Further, in assay [4], the fluorescence slope is -0.514 (inactive). In addition, the NADPH fluorescence slope in assay [5] is -4.4e-05 (inactive). For the same compound, the slope in assay [6] is 0.00672 (inactive).

Take `Cn1c2ccc(F)cc2c2ncn(CCN3CCOCC3)c(=O)c21`: the cell count in assay [1] amounted to 719. For the same compound, the inhibition in assay [1] is -8.9% (inactive); in assay [3], -39.1% (inactive); in assay [7] it was -47.2% (inactive); in assay [8], 99.1% (active). Moreover, the inhibition of aggregation in assay [2] is -7.4% (inactive). Moreover, the nuclei count in assay [2] worked out at 81.6%; in assay [3] it was 109%. The fluorescence slope in assay [4] was -0.424 (inactive). The NADPH fluorescence slope in assay [5] is -1.5e-05 (inactive). Besides, in assay [6], the slope is 0.00608 (inactive).

For the compound `COc1cccc(-c2nc(CS(=O)(=O)CC(=O)Nc3cc(C)ccc3C)c(C)o2)c1`, the cell count in assay [1] amounted to 718. For the same compound, the inhibition in assay [1] is -4.6% (inactive); in assay [3], -21.2% (inactive); in assay [7], 5.73% (inactive); in assay [8], 27.7% (inactive). Also, the inhibition of aggregation in assay [2] was -2.5% (inactive). Also, the nuclei count in assay [2] came to 59.5%; in assay [3], 104%. Also, in assay [4], the fluorescence slope was -0.517 (inactive). Also, the NADPH fluorescence slope in assay [5] was -4.8e-05 (inactive). Besides, in assay [6], the slope is 0.00688 (inactive).

Turning to `C=CCn1c(CC#N)nnc1N1CCOCC1`, the cell count in assay [1] was found to be 481. For the same compound, the inhibition in assay [1] is 0.7% (inactive); in assay [3], -92% (inactive); in assay [7], 6.66% (inactive); in assay [8], 13.3% (inactive). For the same compound, the inhibition of aggregation in assay [2] is -15% (inactive). For the same compound, the nuclei count was found to be 116% in assay [2] and 118% in assay [3]. In addition, the fluorescence slope in assay [4] is -0.487 (inactive). Further, the NADPH fluorescence slope in assay [5] is 2.7e-05 (inactive). Further, in assay [6], the slope is 0.00619 (inactive).
